Here are results for seven sequences from publication PMC7862700, “An all-to-all approach to the identification of sequence-specific readers for epigenetic DNA modifications on cytosine”.

Experiment in all cases: DAPPL (digital affinity profiling via proximity ligation, sequencing); 10 mM Tris-HCl pH 7.5, 50 mM NaCl, 1 mM DTT, 4% glycerol, room temperature, 30 min; GST-TFs on glutathione beads, 16-mer random dsDNA library, 0.1% formaldehyde crosslink after washing; high values mean tight binding
Holding throughout (settings): protein: recombinant; tags: N-terminal GST; dsDNA, one strand shown

One assay addresses T1, ERF (Homo sapiens, UniProt P50548 1-548).
T1 sequence: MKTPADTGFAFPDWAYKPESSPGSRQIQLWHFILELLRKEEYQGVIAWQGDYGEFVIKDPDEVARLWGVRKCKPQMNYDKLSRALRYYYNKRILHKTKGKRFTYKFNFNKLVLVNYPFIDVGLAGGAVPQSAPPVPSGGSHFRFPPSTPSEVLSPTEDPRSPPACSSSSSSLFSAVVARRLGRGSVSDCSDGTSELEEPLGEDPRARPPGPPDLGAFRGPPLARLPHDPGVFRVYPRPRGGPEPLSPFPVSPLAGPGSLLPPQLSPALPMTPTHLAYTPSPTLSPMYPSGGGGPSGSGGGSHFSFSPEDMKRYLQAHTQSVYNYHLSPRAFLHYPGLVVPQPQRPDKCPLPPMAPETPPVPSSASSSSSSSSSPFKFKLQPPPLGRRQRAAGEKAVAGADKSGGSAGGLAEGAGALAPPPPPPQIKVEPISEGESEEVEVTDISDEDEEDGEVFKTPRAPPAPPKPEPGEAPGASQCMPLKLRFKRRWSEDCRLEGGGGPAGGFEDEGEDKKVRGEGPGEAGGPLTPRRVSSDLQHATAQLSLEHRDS
The procedure, abridged:
(§1)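 A tag-only sample was pooled with DNA-barcoded human transcription factors that had been expressed in yeast as GST fusions and captured on glutathione beads. The pools were incubated for 30 min at room temperature with 200 nmole of a random double-stranded 16-mer DNA library in Tris/NaCl/DTT/glycerol buffer, then washed, crosslinked with 0.1% formaldehyde, proximity-ligated (BsaI/T4 ligase, 1 h, 37 °C), PCR-amplified and sequenced on an Illumina NextSeq500. Binding signal is each hexamer's read frequency for a factor divided by its frequency for the tag-only sample.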

The target of another assay is T2, ETV3L (Homo sapiens, UniProt Q6ZN32 1-361).
T2 sequence: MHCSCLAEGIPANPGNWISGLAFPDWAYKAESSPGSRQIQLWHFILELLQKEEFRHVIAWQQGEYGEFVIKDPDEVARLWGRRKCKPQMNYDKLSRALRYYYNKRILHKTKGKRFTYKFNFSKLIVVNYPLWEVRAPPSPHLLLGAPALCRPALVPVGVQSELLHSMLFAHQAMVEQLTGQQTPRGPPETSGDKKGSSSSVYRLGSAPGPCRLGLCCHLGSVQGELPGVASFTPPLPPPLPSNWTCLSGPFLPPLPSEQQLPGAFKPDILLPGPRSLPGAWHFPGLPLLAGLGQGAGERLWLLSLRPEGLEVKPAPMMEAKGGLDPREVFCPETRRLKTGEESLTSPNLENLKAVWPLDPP
The method in brief: as §1

In the next assay the target is T3, ETS2 (Homo sapiens, UniProt P15036 1-469).
T3 sequence: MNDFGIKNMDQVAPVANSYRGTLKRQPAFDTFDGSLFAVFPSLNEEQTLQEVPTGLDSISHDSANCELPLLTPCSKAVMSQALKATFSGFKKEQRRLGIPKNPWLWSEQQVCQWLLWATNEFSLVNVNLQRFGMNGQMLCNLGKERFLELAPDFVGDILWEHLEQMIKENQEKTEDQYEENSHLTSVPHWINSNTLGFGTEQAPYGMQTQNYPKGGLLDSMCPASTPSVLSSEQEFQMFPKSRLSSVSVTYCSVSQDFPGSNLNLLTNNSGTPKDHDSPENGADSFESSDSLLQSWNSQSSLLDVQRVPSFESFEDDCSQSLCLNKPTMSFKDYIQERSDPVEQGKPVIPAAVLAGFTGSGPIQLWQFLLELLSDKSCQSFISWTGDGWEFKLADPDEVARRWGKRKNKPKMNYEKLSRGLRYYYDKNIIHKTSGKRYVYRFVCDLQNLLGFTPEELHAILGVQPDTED
The procedure, abridged: as §1

The next assay addresses T4, SPDEF (Homo sapiens, UniProt O95238 1-335).
T4 sequence: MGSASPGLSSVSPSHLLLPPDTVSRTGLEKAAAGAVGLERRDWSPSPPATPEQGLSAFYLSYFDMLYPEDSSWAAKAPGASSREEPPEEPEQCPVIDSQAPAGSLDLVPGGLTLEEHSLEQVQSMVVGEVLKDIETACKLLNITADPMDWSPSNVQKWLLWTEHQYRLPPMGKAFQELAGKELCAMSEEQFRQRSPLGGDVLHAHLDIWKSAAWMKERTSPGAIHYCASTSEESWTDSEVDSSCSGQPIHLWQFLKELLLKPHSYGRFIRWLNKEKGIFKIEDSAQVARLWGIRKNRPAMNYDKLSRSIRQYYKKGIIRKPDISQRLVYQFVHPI
The method in brief:
as §1

The target of the next assay is T5, ETV7 (Homo sapiens, UniProt Q9Y603 1-341).
T5 sequence: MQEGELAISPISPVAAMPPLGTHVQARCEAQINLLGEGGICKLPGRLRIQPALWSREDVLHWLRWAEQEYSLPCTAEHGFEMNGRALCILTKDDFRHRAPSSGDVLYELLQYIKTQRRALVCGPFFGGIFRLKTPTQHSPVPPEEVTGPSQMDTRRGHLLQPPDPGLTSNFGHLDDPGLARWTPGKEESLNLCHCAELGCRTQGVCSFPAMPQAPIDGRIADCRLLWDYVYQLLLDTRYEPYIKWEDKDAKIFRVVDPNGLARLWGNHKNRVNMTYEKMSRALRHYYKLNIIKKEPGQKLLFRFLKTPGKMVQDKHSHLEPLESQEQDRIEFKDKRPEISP
The method in brief:
as §1

Another assay has as its target T6, ELF5 (Homo sapiens, UniProt Q9UKW6-2 1-255).
T6 sequence: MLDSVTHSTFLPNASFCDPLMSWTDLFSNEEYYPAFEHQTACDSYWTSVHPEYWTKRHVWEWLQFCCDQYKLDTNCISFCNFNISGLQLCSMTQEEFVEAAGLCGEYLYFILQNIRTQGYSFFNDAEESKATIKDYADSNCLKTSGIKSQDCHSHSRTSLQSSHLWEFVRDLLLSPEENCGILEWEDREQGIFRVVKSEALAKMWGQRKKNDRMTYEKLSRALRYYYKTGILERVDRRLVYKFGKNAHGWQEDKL
The procedure, abridged:
as §1

The next assay deals with T7, ETV3 (Homo sapiens, UniProt P41162-2 1-143).
T7 sequence: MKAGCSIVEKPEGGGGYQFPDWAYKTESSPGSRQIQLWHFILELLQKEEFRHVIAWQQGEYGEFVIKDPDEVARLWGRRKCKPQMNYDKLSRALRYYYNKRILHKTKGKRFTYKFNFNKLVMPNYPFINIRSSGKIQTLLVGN
The method in brief: as §1

A further assay concerns the target ETV6 (Homo sapiens, UniProt P41212 1-452). The procedure, abridged:
as §1

Chain of ETV6 (P41212 whole entry): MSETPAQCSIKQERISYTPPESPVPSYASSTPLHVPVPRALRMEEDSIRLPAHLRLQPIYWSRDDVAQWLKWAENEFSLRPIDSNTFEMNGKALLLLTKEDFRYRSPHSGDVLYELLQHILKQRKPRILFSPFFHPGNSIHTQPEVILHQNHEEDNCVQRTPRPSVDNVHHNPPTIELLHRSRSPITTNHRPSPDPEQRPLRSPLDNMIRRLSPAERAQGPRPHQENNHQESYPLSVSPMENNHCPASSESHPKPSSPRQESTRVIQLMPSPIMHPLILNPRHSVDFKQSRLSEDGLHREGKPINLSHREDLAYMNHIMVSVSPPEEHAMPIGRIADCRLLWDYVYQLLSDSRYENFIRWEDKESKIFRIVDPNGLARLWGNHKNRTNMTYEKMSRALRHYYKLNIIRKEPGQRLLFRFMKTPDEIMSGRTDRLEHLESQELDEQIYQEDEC

Regarding CCACTG, the binding signal with ERF was 1.22 fold enrichment (6-mer frequency, TF over GST control); with ETV3L, 1.15 fold enrichment (6-mer frequency, TF over GST control); in the assay with ETS2 it was 1.16 fold enrichment (6-mer frequency, TF over GST control); in the assay with SPDEF, 1.14 fold enrichment (6-mer frequency, TF over GST control); with ETV7 it was 1.1 fold enrichment (6-mer frequency, TF over GST control); with ELF5, 1.09 fold enrichment (6-mer frequency, TF over GST control). The binding signal was 1.15 fold enrichment (6-mer frequency, TF over GST control) with ETV3 and 1.22 fold enrichment (6-mer frequency, TF over GST control) with ETV6.
Take CTTGTT: the binding signal in the assay with ERF is 1.17 fold enrichment (6-mer frequency, TF over GST control); with ETV3L it was 1.17 fold enrichment (6-mer frequency, TF over GST control); with ETS2 it was 1.15 fold enrichment (6-mer frequency, TF over GST control); with SPDEF, 1.05 fold enrichment (6-mer frequency, TF over GST control); with ETV7, 1.27 fold enrichment (6-mer frequency, TF over GST control); with ELF5, 1.27 fold enrichment (6-mer frequency, TF over GST control). Besides, the binding signal is 1.2 fold enrichment (6-mer frequency, TF over GST control) with ETV3 and 1.12 fold enrichment (6-mer frequency, TF over GST control) in the assay with ETV6.
As for TGACGC, the binding signal in the assay with ERF was 1.34 fold enrichment (6-mer frequency, TF over GST control); with ETV3L, 1.24 fold enrichment (6-mer frequency, TF over GST control); with ETS2, 1.12 fold enrichment (6-mer frequency, TF over GST control); in the assay with SPDEF, 1.13 fold enrichment (6-mer frequency, TF over GST control); in the assay with ETV7 it was 1.13 fold enrichment (6-mer frequency, TF over GST control); in the assay with ELF5, 1.19 fold enrichment (6-mer frequency, TF over GST control). The binding signal in the assay with ETV3 was 1.15 fold enrichment (6-mer frequency, TF over GST control); in the assay with ETV6, 1.19 fold enrichment (6-mer frequency, TF over GST control).
Take AACAGG: the binding signal in the assay with ERF was 1.16 fold enrichment (6-mer frequency, TF over GST control); with ETV3L, 1.15 fold enrichment (6-mer frequency, TF over GST control); in the assay with ETS2, 1.13 fold enrichment (6-mer frequency, TF over GST control); with SPDEF, 1.31 fold enrichment (6-mer frequency, TF over GST control); with ETV7, 1.15 fold enrichment (6-mer frequency, TF over GST control); with ELF5, 1.24 fold enrichment (6-mer frequency, TF over GST control). In addition, the binding signal was 1.25 fold enrichment (6-mer frequency, TF over GST control) in the assay with ETV3 and 1.29 fold enrichment (6-mer frequency, TF over GST control) in the assay with ETV6.
For TTCCGT, the binding signal is 1.61 fold enrichment (6-mer frequency, TF over GST control) in the assay with ERF; 1.85 fold enrichment (6-mer frequency, TF over GST control) in the assay with ETV3L; 1.94 fold enrichment (6-mer frequency, TF over GST control) with ETS2; 1.91 fold enrichment (6-mer frequency, TF over GST control) with SPDEF; 1.6 fold enrichment (6-mer frequency, TF over GST control) in the assay with ETV7; 2.76 fold enrichment (6-mer frequency, TF over GST control) in the assay with ELF5. In addition, the binding signal with ETV3 was 2.16 fold enrichment (6-mer frequency, TF over GST control); with ETV6, 2.02 fold enrichment (6-mer frequency, TF over GST control).
With TCCATC, the binding signal in the assay with ERF was 1.17 fold enrichment (6-mer frequency, TF over GST control); with ETV3L, 1.31 fold enrichment (6-mer frequency, TF over GST control); with ETS2, 1.2 fold enrichment (6-mer frequency, TF over GST control); in the assay with SPDEF, 1.3 fold enrichment (6-mer frequency, TF over GST control); in the assay with ETV7, 1.2 fold enrichment (6-mer frequency, TF over GST control); with ELF5, 1.17 fold enrichment (6-mer frequency, TF over GST control). Besides, the binding signal is 1.22 fold enrichment (6-mer frequency, TF over GST control) in the assay with ETV3 and 1.13 fold enrichment (6-mer frequency, TF over GST control) in the assay with ETV6.
Turning to CACTCC, the binding signal with ERF was 1.15 fold enrichment (6-mer frequency, TF over GST control); with ETV3L, 1.33 fold enrichment (6-mer frequency, TF over GST control); in the assay with ETS2, 1.17 fold enrichment (6-mer frequency, TF over GST control); with SPDEF, 1.2 fold enrichment (6-mer frequency, TF over GST control); in the assay with ETV7 it was 1.24 fold enrichment (6-mer frequency, TF over GST control); with ELF5, 1.18 fold enrichment (6-mer frequency, TF over GST control). Further, the binding signal with ETV3 is 1.26 fold enrichment (6-mer frequency, TF over GST control); with ETV6 it was 1.28 fold enrichment (6-mer frequency, TF over GST control).
